About 6,800 (1.8%) of roughly 370,000 compounds were called active. The sample as a whole holds a higher share of actives than the screen did. Unmarked numbers belong to inactive results.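 How the source made its calls: active means activation above a cutoff set at the mean of all screened compounds plus 3 SD (cut at about 10% in these data); inactive means the rest.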
The compounds below were run on Nuclear hormone receptor DAF-12 (Heterodera glycines), GAL4 fusion (assay: hgDAF-12 GAL4 fusion reporter activation – cell-based, luminescence, HEK293, UAS-luciferase, primary screen (AID 687014;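 further: 0% = DMSO wells and 100% = sodium butyrate wells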)). Conditions: HEK293 GAL4-hgDAF12 UAS-luciferase reporter, agonist luminescence; at 6.8 µM; stronger effect = higher value; normalized to butyrate control.
With Cc1ccsc1C(=O)NCCc1ccco1 the activation was 8.62%. In the case of Cc1cc(=O)[nH]c(SCC(=O)Nc2ccc(Cl)cc2C)n1, the activation is reported as 1.76%. With O=C(Cn1nnc(-c2ccccc2)n1)NC(=O)NC1CCCC1 the activation was 4.87%. With COc1ccc(Cc2nc3ccc(C(=O)NCC4CCOCC4)cc3o2)cc1OC the activation was 2.3%. Work on O=C(CSc1nc2c(c(=O)[nH]1)CCCC2)N1CCCCC1 yielded an activation of -4.02%. In the case of Cc1sc2ncnc(N3CCC(C(=O)NNC(=O)c4ccc(F)cc4)CC3)c2c1C, the activation is reported as -1.73%. Work on CC(OC(=O)CNC(=O)c1ccco1)C(=O)Nc1ccc(Cl)cn1 (centres undefined) yielded an activation of 1.56%. O=C(COc1cccc(-n2cnnn2)c1)NCCC1=CCCCC1 gave an activation of -1.74%. CCOC(=O)C(=O)N(Cc1ccccc1)c1ccccc1C(=O)Nc1cc(OC)ccc1OC was tested, and the activation was -2.17%. O=C(N[C@H](Cc1ccccc1)C(=O)N1CCCN(Cc2cccs2)CC1)[C@H]1O[C@@H](n2ccc(=O)[nH]c2=O)[C@H](O)[C@@H]1O gave an activation of -0.37%. COC(=O)C1=C(C)N(Cc2ccccc2C(F)(F)F)C(=NCc2ccc(C(F)(F)F)cc2)NC1c1ccc(F)cc1 (centres undefined) gave an activation of 0.87%. Work on CCn1c2ccc(F)cc2c2nnc(SCCN3CCOCC3)nc21 yielded an activation of 0.7%. Compound CN(C)c1ccc(/C=C2\NC(=S)N(Cc3ccccc3)C2=O)cc1 has an activation of 2.67%. With O=C(O)c1ccc(N/N=C/c2cn(-c3ccccc3)nc2-c2cccs2)cc1 the activation was 16.3% (active). Work on CCC(=O)c1c(CC)c2n3c1=CC[C@H]3CC(Br)C=2 (some centres undefined) yielded an activation of -0.81%. COc1ccc(S(=O)(=O)Nc2ccc3c(c2)C(=O)N([C@H](C)CO)C[C@H](C)[C@@H](CN(C)C)OCCCC[C@H](C)O3)cc1 gave an activation of -1.86%. With CC(C)(C)C(=O)Nc1ccc(-c2cn3cccnc3n2)cc1 the activation was 8.9%. With Cc1ccc(Oc2nc3ccccc3n3c(C)nnc23)cc1 the activation was 1.53%. COc1ccccc1CCNC(=O)C1CCN(c2nc(C)cc(C)n2)CC1 gave an activation of -1.32%. COc1ccc(-c2csc(Cc3nc(O)cs3)n2)cc1 was tested, and the activation was 21.6% (active). CC(C)N(Cc1nnc(-c2ccc(Cl)cc2)o1)C(=O)C1=COCCO1 was tested, and the activation was 0.6%. For COC(=O)c1sc(NC(=O)c2ccc(OC)cc2OC)nc1C, the activation was 19.3% (active). COC(=O)c1ccc(CN2C(=O)[C@]3(OCCC=C[C@H]3C)c3c(Br)cccc32)cc1 was tested, and the activation was 4.21%. COC(=O)C1CN(CC(C)C)CCS(=O)(=O)N1Cc1ccc(C)cc1 (centres undefined) was tested, and the activation was -0.71%.

From PubChem BioAssay AID687014 (The Scripps Research Institute Molecular Screening Center, 2013)
